Source: PubChem (Center for Chemical Genomics, University of Michigan)
TAR Tat displ: HIV-1 TAR-Tat binding disruption; HIV-1 TAR RNA, Tat peptide displacement FRET; hits give high values; z-score (no concentration beside the values); hit rate 0.6% among 100,000; AID 1259389; active = z-score of 3 or more in at least 2 runs
CDC25B-CDK2 inh: human CDC25B-CDK2/CyclinA binding inhibition | hit rate 0.72% among 94,000 | P30305+P24941 | HTRF CDC25B-CDK2/CyclinA binding, anti-His/anti-Flag; hits give high values | z-score (test concentration not listed); in the data active = z-score above about 3.2
An asterisk follows results filed as active; . = no result given; + = active, no number. Only some compounds are listed: those with a hit (about 0.93% of all), similar ones and a draw of the others.

SMILES	TAR Tat displ	CDC25B-CDK2 inh
Cc1ccc(S(=O)(=O)Nc2ccc(Cl)c3cccnc23)cc1	2.3	0.07
Cc1cc2c(N)cccc2nn1	.	17*
N.N.O=C(O)C1(C(=O)O)CCC1.[Pt+2]	.	+
CCOc1ccc(CNCCCSc2nnnn2C)cc1	0.88	-0.93
Cc1nc(N)sc1-c1csc(Nc2cccc(Cl)c2C)n1	-3.7	9.4*
CC1(C)N=C(N)N=C(N)N1c1c(Cl)cccc1Cl	.	7.9*
Cc1cc(C)n(-c2cc(Nc3ccc(F)cc3)ncn2)n1	-0.72	.
COc1cc(C(=O)NC(NC(=S)Nc2cccc3ccccc23)C(Cl)(Cl)Cl)cc(OC)c1OC (configuration not stated)	.	5.1*
O=S(=O)(CCc1ccccc1)NCCc1csc2nc(-c3cccc(F)c3)nn12	-0.16	.
N#CC1=C2SCN(c3ccccc3F)CN2C(=O)CC1c1c(F)cccc1Cl (configuration not stated)	-2	-1.1
ON(Cc1ccccc1)Cc1ccccc1	.	-1.3
CNc1nc(Nc2ccc(Cl)cc2C)c2cnn(C)c2n1	0.86	.
CNC[C@H](O)c1ccc(O)c(O)c1	.	-1.7
CCc1ccccc1Nc1nc(-c2sc(N)nc2C)cs1	-7	2.6
CC1SCC(=NOC(=O)c2ccccc2Cl)CS1 (configuration not stated)	.	13*
O=S(=O)(c1ccc2[nH]c3c(c2c1)CCCCC3)N1CCCCC1	3.4*	.
O=C(NCCN1CCOCC1)c1cnn(-c2ccc(F)cc2F)c1C1CCNCC1	1.2	.
O=C1O[C@H]([C@@H](O)CO)C(O)=C1O	0.06	.
N#CC1=C2SCN(c3ccccc3F)CN2C(=O)CC1c1cccc(F)c1 (configuration not stated)	0.19	6.6*
O=C(O)CNc1cc(N2CCCCC2)c2noc3c2c1C(=O)c1ccccc1-3	-6	4.4*
CCOc1cccc(-c2nc3c(c(=O)[nH]2)Cc2cccc(OCC)c2O3)c1O	7.2*	0.25
O=C1CC(=O)Nc2cc(S(=O)(=O)Nc3ccc(F)cc3)ccc2N1	0.64	-0.68
O=C(CN1C(=O)CCc2cc(S(=O)(=O)N3CCCC3)ccc21)NC1CCCC1	1.2	.
N#CC1=C2SCN(C3CCCCC3)CN2C(=O)CC1c1ccc(F)cc1 (configuration not stated)	1.4	0.26
O=C1c2c(O)cccc2Cc2cccc(O)c21	25*	.
SMILES	TAR Tat displ	CDC25B-CDK2 inh
COc1ccc(C2C=C(c3ccc(Cl)cc3)Nc3nc(CCCO)nn32)cc1 (configuration not stated)	.	-0.86
Cc1ccc2ncnc(Nc3ccc(C)c(C)c3)c2c1	.	-1.8
COc1ccc(C(=O)OCc2cc(=O)n3c4c(sc3n2)CCCC4)cc1	-0.19	.
O=S(=O)(NCCc1csc2nc(-c3ccccc3F)nn12)c1ccc2c(c1)CCCC2	0.77	.
Cc1nc2cc(NCc3ccncc3)ccc2n1C	-0.77	14*
Cc1cc2nc(CSc3nc4ccc(NC(=O)C5CC5)cc4s3)cc(=O)n2o1	0.63	.
CC(c1ccccc1)N1CSC2=C(C#N)C(c3cccs3)CC(=O)N2C1 (configuration not stated)	9.8*	4.4*
CCN(CC)CCCNC(=O)c1nn(C)c2c1CS(=O)(=O)c1ccccc1-2	6.9*	-1.5
COc1ccccc1C1CC(=O)N2CN(Cc3ccccc3)CSC2=C1C#N (configuration not stated)	0.76	5.3*
CC(=O)Nc1sc2c(c1C#N)CCCC2	0.23	0.23
CC(C)Cc1nn2cc(-c3ccccc3)nc2s1	1.1	0.27
CCOC(=O)C1CNc2cc(Cl)ccc2O1 (configuration not stated)	0.41	-1.4
Cc1ccc(-c2cn3c(n2)sc2cc(C(=O)NC(C)C)ccc23)c(C)c1	1.5	.
CC(=O)N1N=C(c2ccc(OC(=O)c3ccc(C(C)(C)C)cc3)cc2)OC1c1ccc(C)nc1 (configuration not stated)	0.39	.
CCN(CC)CCCN(C)C(=O)c1nn(C)c2c1COc1ccccc1-2	-0.01	-1.5
Cc1[nH]n2c(=O)cc(CSc3nnnn3-c3ccccc3)nc2c1-c1ccc(Cl)cc1	24*	-2.2
O=C(O)CSc1ccc(F)cc1	0.74	.
Cc1nc2c(c(C)nn2C)c(C)c1CCC(=O)NCC1CCCO1 (configuration not stated)	1.4	-0.86
Cn1c(CNC(=O)CC2c3ccccc3Oc3ccccc32)nc2ccccc21	2.5	-0.74
CCC(Sc1nc2ccccc2[nH]1)C(=O)Nc1ccc(S(N)(=O)=O)cc1 (configuration not stated)	.	-0.41
